Source: PubChem (National Center for Advancing Translational Sciences (NCATS))
Only some compounds are listed: those with a hit (about 6.2% of all), similar ones and a draw of the others.
VP16 counter: VP16 counterscreen qHTS for inhibitors of ROR gamma transcriptional activity; Potency, µM (titrated, usually from 53.6 µM), most hits filed as inhibitors; 310,000 tested, 3.5% active; Drosophila S2 Gal4-VP16 UAS-luciferase, luminescence, 20 h;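 note: Gal4-VP16 expression switched on by copper sulfate through the metallothionein promoter; nearly all actives have a fitted effect of over 50% in size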
RORg inh: qHTS for inhibitors of ROR gamma transcriptional activity; Nuclear receptor ROR-gamma (Mus musculus), P51450; Drosophila S2 Gal4-RORgamma UAS-luciferase reporter, 20 h; Potency, µM (titrated, usually from 53.6 µM), most hits filed as inhibitors; 310,000 tested, 5.4% active; note: nearly all actives have a fitted effect of over 60% in size
Target sequence (P51450 whole entry, looked up, the tested form may be a part): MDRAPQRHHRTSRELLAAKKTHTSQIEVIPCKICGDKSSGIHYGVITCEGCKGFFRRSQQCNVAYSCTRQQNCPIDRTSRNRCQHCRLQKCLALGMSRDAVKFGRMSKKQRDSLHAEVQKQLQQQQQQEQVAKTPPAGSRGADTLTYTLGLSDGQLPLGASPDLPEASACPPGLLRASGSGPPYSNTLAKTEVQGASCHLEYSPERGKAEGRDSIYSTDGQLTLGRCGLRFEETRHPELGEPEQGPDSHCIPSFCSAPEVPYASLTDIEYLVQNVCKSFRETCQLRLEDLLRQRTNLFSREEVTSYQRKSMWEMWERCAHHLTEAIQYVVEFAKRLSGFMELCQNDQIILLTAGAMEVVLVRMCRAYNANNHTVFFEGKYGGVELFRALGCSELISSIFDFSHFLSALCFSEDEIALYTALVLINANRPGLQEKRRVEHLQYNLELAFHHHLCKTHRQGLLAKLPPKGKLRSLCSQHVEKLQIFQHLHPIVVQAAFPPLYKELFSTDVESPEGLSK
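A Gal4/UAS one-hybrid system in insect cells: metallothionein-promoter Gal4–ROR gamma fusion plus Photinus luciferase reporter. Copper sulfate 700 uM final, 20 hr ambient incubation, luminescent detection after 10 min with reagent.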
KinaseGlo FLuc: Counterscreen for Luciferase (Kinase-Glo TM) Inhibition. Luciferin 4-monooxygenase (Photuris pensylvanica), Q27757. Kinase-Glo luciferase, ATP luminescence, 8 min. Potency, µM (top dose mostly 38.3 µM), most hits filed as inhibitors. 200,000 tested, 0.28% active. AID 1379, 2008; note: nearly all actives have a fitted effect of over 60% in size
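Recombinant Kinase-Glo luciferase, 10 uM ATP (linear range), luciferin; imidazole pH 7.2 / KCl / MgCl2 / Tween / BSA buffer; 8 min RT; luminescence.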
Of the large screens only hits and unclear results are named; the others gave an inactive call. Calls come from the whole dose curve; as a rule, active = well fitted curve in the direction sought with a large enough effect; inconclusive = small, poorly fitted or top-dose-only effect, or another doubt; inactive = no such curve, though single readings can be large; an effect the other way counts as inactive or inconclusive.

Cc1nccn1CCc1n[nH]c(=S)n1Cc1ccccc1	none
CC(=O)NCCc1nc2ccccc2n1CCOc1ccccc1	none (no result: KinaseGlo FLuc)
NCCCC[C@H]1CNC(=O)C(=O)N1CC1CCCCC1	none (no result: KinaseGlo FLuc)
Cc1ccc(O)c(-c2cc(-c3ccccc3F)[nH]n2)c1	VP16 counter inconclusive, RORg inh inconclusive
COc1ccc(C(=O)Nc2nc3ccccc3s2)cc1OC	VP16 counter inconclusive
C=C1C[C@@]23CC4C5[C@@]6(C)C[C@H](O)C[C@@]57C2[C@H](O)[C@@H]1[C@H](O)[C@H]3[C@H]7N4C6	none
Cc1ccc(C)c2c1[nH]c1ccc([N+](=O)[O-])cc12	RORg inh inconclusive
CCC(=O)c1c(NC(C)C)cc(C)oc1=O	none
CCOc1ccccc1NC(=S)NCCc1ccccc1	VP16 counter 5µM, RORg inh 1.3µM
CC(Oc1ccc2c3c(c(=O)oc2c1)CCCC3)C(=O)NCC(O)c1ccccc1 (stereo unspecified)	none (no result: KinaseGlo FLuc)
C/C=C/Cn1c(N2CCCCCC2)nc2c1c(=O)[nH]c(=O)n2C	none
NC(=S)Nc1cccc(F)c1	none (no result: KinaseGlo FLuc)
CCCCOc1ccc(/C(O)=C(\C#N)c2nc3ccccc3[nH]2)cc1	none (no result: KinaseGlo FLuc)
Cc1nc2scc(C)n2c(=O)c1S(=O)(=O)N1CCN(c2ccccn2)CC1	none (no result: KinaseGlo FLuc)
Cc1nc2ccccc2c2nc3ccccc3n12	none
Cc1c(Cl)cccc1NC(=O)NCc1ccccn1	none (no result: KinaseGlo FLuc)
Oc1ccc(/C=N/n2c(-c3ccccc3)n[nH]c2=S)cc1	RORg inh inconclusive (no result: KinaseGlo FLuc)
C=Cc1ccccc1C=C	none (no result: KinaseGlo FLuc)
COc1ccc(NC(=O)C(=O)N/N=C\c2ccc(CNC(=O)C(=O)Nc3ccc(C)c(C)c3)o2)c(OC)c1	VP16 counter 3.2µM (no result: KinaseGlo FLuc)
CC(C)(C)C(=O)Nc1ccc(-c2cn3ccsc3n2)cc1	VP16 counter 4.47µM, RORg inh 4.47µM, KinaseGlo FLuc inconclusive
S=c1nc2ccccc2c2nc(-c3ccccc3)[nH]n12	VP16 counter 0.35µM, RORg inh 0.089µM
CC(C)[C@@H](CC(=O)N[C@@H]1CCCC[C@H]1C(=O)N[C@H](CC(=O)N[C@@H](CCC(=O)O)CC(=O)O)Cc1c[nH]c2ccccc12)NC(=O)C[C@H](Cc1c[nH]c2ccccc12)NC(=O)[C@@H]1CNCC[C@H]1N	none
Nc1c(-c2ccccc2)cnc2c(-c3ccccc3)cnn12	VP16 counter 7.08µM, RORg inh 6.31µM (no result: KinaseGlo FLuc)
CCc1c(C)[nH]n(-c2nc(-c3cccc([N+](=O)[O-])c3)cs2)c1=O	VP16 counter inconclusive, RORg inh 10µM
CN1C(C(=O)Nc2cccc(O)c2)=CC(c2ccco2)=NS1(=O)=O	none (no result: KinaseGlo FLuc)
CC(=O)N(C1=C(N)C(=O)c2ccccc2C1=O)C(C)C	RORg inh 11µM
COc1ccc(Nc2nc(C(=O)NCCCN3CCOCC3)cs2)cc1	none
CCN(CC)S(=O)(=O)c1ccc(C(=O)Nc2ccc3c(c2)OCCO3)cc1	none
N#C/C(=C(/O)c1ccc([N+](=O)[O-])s1)c1nc2ccccc2[nH]1	none (no result: KinaseGlo FLuc)
Cc1cccc(C(=O)OCC(=O)N(C)c2ccccc2)c1C	none (no result: KinaseGlo FLuc)
CC(SCC(=O)NC12CC3CC(CC(C3)C1)C2)C(=O)O (stereo unspecified)	none
Cc1nnc2sc(-c3csc4c3CCCC4)nn12	none
CCCc1cc(C(=O)NNC(=S)NC2CCCCC2)cs1	VP16 counter inconclusive, RORg inh 3.5µM (no result: KinaseGlo FLuc)
FC(F)(F)c1ccccc1-n1c(-c2cnccn2)n[nH]c1=S	RORg inh 11µM (no result: KinaseGlo FLuc)
COc1ccc(C(=O)NNc2ccccc2)cc1	none
COC(=O)c1ccc(NC(=O)C(=O)c2cccn2C)cc1	KinaseGlo FLuc 12.6µM
O=C1C2=CC[C@H]3C(=O)N(Cc4ccc5c(c4)OCO5)C(=O)[C@@H]3[C@@H]2[C@H](O)[C@@H]2O[C@H]12	VP16 counter inconclusive, RORg inh 4.5µM (no result: KinaseGlo FLuc)
CCOc1cccc(/C=N/NC(=S)Nc2cc(S(=O)(=O)N3CCOCC3)ccc2N2CCOCC2)c1O	VP16 counter 10µM, RORg inh inconclusive
Cc1ccc(S(=O)(=O)NNc2ccccc2)cc1	none
CC(=O)NCCNc1cc(-c2ccccc2C)ncn1	none (no result: KinaseGlo FLuc)
CCS(=O)(=O)N1Cc2ccccc2CC1C(=O)Nc1nc2ccc(C)cc2s1 (stereo unspecified)	VP16 counter inconclusive, RORg inh 1.26µM
CN1CCN(Cc2nc3ccccc3c(=O)n2Cc2nc(-c3ccc([N+](=O)[O-])cc3)cs2)CC1	VP16 counter 18µM, RORg inh 7.9µM (no result: KinaseGlo FLuc)
O=C(NCc1cccnc1)C1CC(=O)N(CCc2ccccc2)C1 (stereo unspecified)	none
COc1ccc(/C=N/n2c(-c3ccccc3)n[nH]c2=S)cc1	VP16 counter 4.47µM, RORg inh 5.62µM (no result: KinaseGlo FLuc)
Cc1ccccc1NC(=S)N=Nc1c(O)n(C)c2ccc(S(=O)(=O)N3CCOCC3)cc12	VP16 counter 0.79µM, RORg inh 0.32µM
Cc1ccccc1NC(=S)N1CCN(c2ccccc2)CC1	VP16 counter 20µM, RORg inh 10µM (no result: KinaseGlo FLuc)
O=C(OC(C(=O)c1c[nH]c2ccccc12)c1ccccc1)c1cnccn1 (stereo unspecified)	none (no result: KinaseGlo FLuc)
Cc1ccc(/C=C2/SC(=S)N(CCCC(=O)Nc3cc([N+](=O)[O-])ccc3O)C2=O)cc1	VP16 counter inconclusive, RORg inh 7.94µM (no result: KinaseGlo FLuc)
O=C(/C=C1\C(=O)Nc2ccccc21)/C=C1\C(=O)Nc2ccccc21	VP16 counter 10µM, RORg inh 13µM (no result: KinaseGlo FLuc)
COC(=O)CCC(=O)OC1(C)C(=O)C=C2C=C(C3CC3)N(c3ccc(OC)cc3)C=C2C1=O (stereo unspecified)	none (no result: VP16 counter, RORg inh)
O=C1NCCC/C1=N/Nc1cc(F)ccc1F	none (no result: KinaseGlo FLuc)
COc1cccc(NC(=O)c2ccc(S(=O)(=O)N3CCCC3)cc2)c1	none (no result: KinaseGlo FLuc)
COc1ccc(-c2c(-c3ccc(OC)c(C)c3O)n[nH]c2C)cc1	VP16 counter 11.2µM, RORg inh 11.2µM (no result: KinaseGlo FLuc)
CCN(CC)S(=O)(=O)c1ccc(N2CCc3cc(OC)c(OC)cc3C2)nc1	none (no result: KinaseGlo FLuc)
CC1CCc2nc(NC(=O)C3CC3)sc2C1 (stereo unspecified)	none
CS(=O)(=O)N1CCC(C(=O)N2CCN(c3ccccc3F)CC2)CC1	none
O=C(CC1C(=O)N(c2ccccc2)C(=O)N1Cc1ccco1)Nc1ccccc1 (stereo unspecified)	none
Cc1onc(-c2ccccc2Cl)c1C(=O)NNC(=O)c1ccc(F)cc1	none (no result: KinaseGlo FLuc)
COc1cccc(NC(=S)N(CCc2ccc(OC)c(OC)c2)Cc2ccccn2)c1	RORg inh inconclusive
COC(=O)C1=C(C)N(C)C(=S)NC1c1ccc(Cl)cc1 (stereo unspecified)	VP16 counter 11µM, RORg inh 7.9µM
Cc1snc(S(=O)(=O)Cc2c(Cl)cccc2Cl)c1C#N	none
Fc1ccccc1-n1c(-c2ccc3ccccc3n2)n[nH]c1=S	VP16 counter inconclusive, RORg inh 1.4µM
Cc1cc(NC(=O)C2COc3ccccc3O2)no1 (stereo unspecified)	none
O=C(O)/C=C/c1ccc(S(=O)(=O)Nc2ccc(OCc3ccccc3)cc2)cc1	none (no result: KinaseGlo FLuc)
CCCS/C(N)=N/N=C/c1ccccc1O	VP16 counter 1.4µM, RORg inh 0.63µM
CC(C)(C)NC(=O)c1ccc2c(c1)N(CC(=O)N1CCCC1)C(=O)C(C)(C)O2	RORg inh 0.63µM (no result: KinaseGlo FLuc)
Oc1cccc(/C=C/c2ccc3cccc(O)c3n2)c1	VP16 counter 5.01µM (no result: KinaseGlo FLuc)
Cc1cccc(C(=O)Oc2ccc(/C=N/NC(=O)c3ccccc3O)cc2)c1	VP16 counter 3.5µM, RORg inh 3.5µM
